Experimental data from PubChem BioAssay AID1159580 (chemical genetic matrix, 2015).
Hit rate of the full screen: of about 5,500 compounds, about 2,000 (36%) were called active. About 18% were inconclusive and are not listed. No stated cut-off is given here; in the data, active means normalized growth mostly below about 0.91 (no sharp cut-off); inconclusive means no clear call, values can overlap the other calls; inactive means mostly above about 0.92. The list shows a part of the results.

Assay: chemical genetic growth profiling, strain panel (AID 1159580);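 further: tested at 20 µM; growth read once vehicle control cultures reached saturation at 30 °C; 1 = growth at the plate median or of vehicle wells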
Conditions: growth OD

Measured: normalized growth

COc1ccc2cc(CCC(C)=O)ccc2c1
inactive: S. cerevisiae deletion strains, locus YJR075W, strain HOC1, stronger effect = lower value 0.965 | S. cerevisiae deletion strains, locus YKL068W, stronger effect = lower value 0.963 | S. cerevisiae deletion strains, locus YKL085W, strain MDH1 (second series), stronger effect = lower value 0.966 | S. cerevisiae deletion strains, locus YKL085W, strain MDH1, stronger effect = lower value 0.966 | S. cerevisiae deletion strains, locus YKL160W, strain elf1, stronger effect = lower value 0.997 | S. cerevisiae deletion strains, locus YKL190W, strain CNB1, stronger effect = lower value 0.972 | S. cerevisiae deletion strains, locus YKR001C, strain vps1, stronger effect = lower value 0.932 | S. cerevisiae deletion strains, locus YKR026C, strain gcn3, stronger effect = lower value 0.984 | S. cerevisiae deletion strains, locus YKR091W, strain srl3, stronger effect = lower value 0.992 | S. cerevisiae deletion strains, locus YLL001W, strain dnm1, stronger effect = lower value 0.982 | S. cerevisiae deletion strains, locus YLL026W, stronger effect = lower value 0.991 | S. cerevisiae deletion strains, locus YLL041C, strain sdh2, stronger effect = lower value 0.996 | S. cerevisiae deletion strains, locus YLR027C, strain aat2, stronger effect = lower value 0.997 | S. cerevisiae deletion strains, locus YLR039C, strain RIC1, stronger effect = lower value 1.11 | S. cerevisiae deletion strains, locus YLR058C, strain SHM2, stronger effect = lower value 0.948 | S. cerevisiae deletion strains, locus YLR102C, strain apc9, stronger effect = lower value 0.944 | S. cerevisiae deletion strains, locus YLR113W, strain HOG1, stronger effect = lower value 0.965 | S. cerevisiae deletion strains, locus YLR221C, strain rsa3, stronger effect = lower value 0.992 | S. cerevisiae deletion strains, locus YLR258W, strain gsy2, stronger effect = lower value 0.998 | S. cerevisiae deletion strains, locus YLR262C, strain YPT6 (second series), stronger effect = lower value 1.03 | S. cerevisiae deletion strains, locus YLR262C, strain YPT6, stronger effect = lower value 1.04 | S. cerevisiae deletion strains, locus YLR268W, strain sec22, stronger effect = lower value 1.01 | S. cerevisiae deletion strains, locus YLR320W, strain mms22, stronger effect = lower value 0.971 | S. cerevisiae deletion strains, locus YLR330W, strain CHS5, stronger effect = lower value 0.951 | S. cerevisiae deletion strains, locus YLR342W, strain FKS1 (second series), stronger effect = lower value 0.885 | S. cerevisiae deletion strains, locus YLR342W, strain FKS1, stronger effect = lower value 0.993 | S. cerevisiae deletion strains, locus YLR357W, strain rsc2, stronger effect = lower value 0.992 | S. cerevisiae deletion strains, locus YLR370C, strain arc18, stronger effect = lower value 0.998 | S. cerevisiae deletion strains, locus YLR371W, strain rom2, stronger effect = lower value 0.932 | S. cerevisiae deletion strains, locus YLR384C, strain iki3, stronger effect = lower value 0.986 | S. cerevisiae deletion strains, locus YML016C, strain PPZ1, stronger effect = lower value 0.941 | S. cerevisiae deletion strains, locus YML032C, strain rad52, stronger effect = lower value 0.967 | S. cerevisiae deletion strains, locus YML120C, strain ndi1, stronger effect = lower value 0.985 | S. cerevisiae deletion strains, locus YMR058W, strain fet3, stronger effect = lower value 0.996 | S. cerevisiae deletion strains, locus YMR078C, strain ctf18, stronger effect = lower value 0.929 | S. cerevisiae deletion strains, locus YMR125W, strain sto1, stronger effect = lower value 1.01 | S. cerevisiae deletion strains, locus YMR129W, stronger effect = lower value 0.983 | S. cerevisiae deletion strains, locus YMR205C, strain PFK2, stronger effect = lower value 1.01 | S. cerevisiae deletion strains, locus YMR231W, strain pep5, stronger effect = lower value 0.999 | S. cerevisiae deletion strains, locus YMR263W, strain SAP30, stronger effect = lower value 0.923 | S. cerevisiae deletion strains, locus YMR307W, strain GAS1, stronger effect = lower value 0.917 | S. cerevisiae deletion strains, locus YNL067W, strain RPL9B, stronger effect = lower value 0.97 | S. cerevisiae deletion strains, locus YNL071W, strain lat1, stronger effect = lower value 0.987 | S. cerevisiae deletion strains, locus YNL128W, strain TEP1, stronger effect = lower value 0.963 | S. cerevisiae deletion strains, locus YNL153C, strain GIM3, stronger effect = lower value 0.975 | S. cerevisiae deletion strains, locus YNL183C, strain NPR1, stronger effect = lower value 0.91 | S. cerevisiae deletion strains, locus YNL209W, strain ssb2, stronger effect = lower value 0.995 | S. cerevisiae deletion strains, locus YNL233W, strain BNI4, stronger effect = lower value 0.972 | S. cerevisiae deletion strains, locus YNL248C, strain rpa49, stronger effect = lower value 1.02 | S. cerevisiae deletion strains, locus YNL250W, strain rad50, stronger effect = lower value 0.943 | S. cerevisiae deletion strains, locus YNL271C, strain bni1, stronger effect = lower value 0.939 | S. cerevisiae deletion strains, locus YNL298W, strain CLA4, stronger effect = lower value 0.919 | S. cerevisiae deletion strains, locus YNL322C, strain KRE1 (second series), stronger effect = lower value 0.996 | S. cerevisiae deletion strains, locus YNL322C, strain KRE1, stronger effect = lower value 0.961 | S. cerevisiae deletion strains, locus YNR049C, strain mso1, stronger effect = lower value 0.991 | S. cerevisiae deletion strains, locus YNR052C, strain pop2, stronger effect = lower value 0.972 | S. cerevisiae deletion strains, locus YOL006C, strain TOP1, stronger effect = lower value 0.672 | S. cerevisiae deletion strains, locus YOL012C, strain htz1 1.84 | S. cerevisiae deletion strains, locus YOL147C, strain pex11, stronger effect = lower value 0.939 | S. cerevisiae deletion strains, locus YOR001W, strain rrp6, stronger effect = lower value 0.979 | S. cerevisiae deletion strains, locus YOR061W, strain CKA2, stronger effect = lower value 0.947 | S. cerevisiae deletion strains, locus YOR069W, strain VPS5, stronger effect = lower value 0.97 | S. cerevisiae deletion strains, locus YOR070C, strain gyp1, stronger effect = lower value 0.991 | S. cerevisiae deletion strains, locus YOR080W, strain dia2, stronger effect = lower value 0.988 | S. cerevisiae deletion strains, locus YOR083W, strain WHI5, stronger effect = lower value 0.985 | S. cerevisiae deletion strains, locus YOR106W, strain vam3, stronger effect = lower value 1 | S. cerevisiae deletion strains, locus YOR136W, strain idh2, stronger effect = lower value 0.956 | S. cerevisiae deletion strains, locus YOR144C, strain elg1, stronger effect = lower value 0.951 | S. cerevisiae deletion strains, locus YOR231W, strain MKK1, stronger effect = lower value 0.93 | S. cerevisiae deletion strains, locus YOR265W, strain rbl2, stronger effect = lower value 0.987 | S. cerevisiae deletion strains, locus YOR270C, strain vph1, stronger effect = lower value 0.886 | S. cerevisiae deletion strains, locus YOR290C, strain snf2, stronger effect = lower value 0.977 | S. cerevisiae deletion strains, locus YOR316C, strain cot1, stronger effect = lower value 0.943 | S. cerevisiae deletion strains, locus YPL051W, strain arl3, stronger effect = lower value 0.985 | S. cerevisiae deletion strains, locus YPL055C, strain LGE1, stronger effect = lower value 0.88 | S. cerevisiae deletion strains, locus YPL078C, strain atp4, stronger effect = lower value 0.981 | S. cerevisiae deletion strains, locus YPL106C, strain sse1, stronger effect = lower value 0.96 | S. cerevisiae deletion strains, locus YPL240C, strain hsp82, stronger effect = lower value 0.992 | S. cerevisiae deletion strains, locus YPL241C, strain CIN2, stronger effect = lower value 0.96 | S. cerevisiae deletion strains, locus YPL256C, strain CLN2, stronger effect = lower value 0.911 | S. cerevisiae deletion strains, locus YPR119W, strain clb2, stronger effect = lower value 0.943 | S. cerevisiae deletion strains, locus YPR141C, strain kar3, stronger effect = lower value 0.924 | S. cerevisiae deletion strains, locus YPR163C, strain tif3, stronger effect = lower value 0.935 | S. cerevisiae deletion strains, locus YPR167C, strain met16, stronger effect = lower value 0.941 | S. cerevisiae deletion strains, strain wtn01, stronger effect = lower value 0.959 | S. cerevisiae strains, strain wild type, stronger effect = lower value 0.935
active: S. cerevisiae deletion strains, locus YKL009W, strain mrt4, stronger effect = lower value 0.86 | S. cerevisiae deletion strains, locus YLR418C, strain cdc73, stronger effect = lower value 0.78 | S. cerevisiae deletion strains, locus YML124C, strain tub3, stronger effect = lower value 0.929 | S. cerevisiae deletion strains, locus YMR223W, strain ubp8, stronger effect = lower value 0.895 | S. cerevisiae deletion strains, locus YNL307C, strain MCK1, stronger effect = lower value 0.827 | S. cerevisiae deletion strains, locus YOR184W, strain ser1, stronger effect = lower value 0.786
